# Laboratory results from PubChem BioAssay (EPA / NIEHS).
# Calls of active or inactive are those of the source. Rule for the calls: active = hit-call score of the fitted dose curve at least 0.9, where 1 is the maximum; inactive = score below 0.9.
# Assay: BSK_KF3CT_SRB: Viability Assessment in the BioMAP Diversity Plus: KF3CT Assay (AID 2283069);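 note: fitted for both signal gain and loss against DMSO baseline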
# Conditions: primary human keratinocytes with fibroblasts
# Protocol: BSK_KF3CT is a cell-based, multiplexed-readout assay that uses keratinocytes and foreskin fibroblasts, a human skin primary cell co-culture, with measurements taken at 24 hours after chemical dosing in a 96-well plate.BSK_KF3CT_SRB is an assay component measured in the BSK_KF3CT assay. It measures 0.1% sulforhodamine related to cell death using Sulforhodamine staining technology.Data from the assay component BSK_KF3CT_SRB was analyzed into 1 assay endpoint. This assay endpoint, BSK_KF3CT_SRB, was analyzed with bidirectional fitting relative to DMSO as the negative control and baseline of activity. Using a type of viability reporter, gain or loss-of-signal activity can be used to understand changes in the signaling. Furthermore, this assay endpoint can be referred to as a primary readout, because this assay has produced multiple assay endpoints where this one serves a signaling function. To generalize the intended target to other relatable targets, this assay endpoint is annotated to the cell morphology intended target family, where the subfamily is cell conformation.
# The levels of cell surface (or secreted, indicated by the prefix "s") biomarker endpoints were measured by ELISA. Overt cytotoxicity to cells in confluent adherent cultures (all systems other than the BT system) was assessed by measuring total protein levels using sulforhodamine B (SRB) staining in parallel cultures at the time of biomarker measurements, indicated as SRB endpoints. For proliferation assays for adherent cell types, individual cell types are cultured at sub-confluence and relative cell numbers quantified by SRB staining at time points optimized for each system (48 h: 3C and CASM3C systems; 72 h: BT and HDF3CGF systems; 96 h: SAg system). SRB was performed by staining cells with 0.1% SRB after fixation with 10% TCA and reading wells at 560 nm.Viability and proliferation of PBMC (T cells) was quantified by Alamar Blue reduction for the SAg and BT systems. For PBMC viability (referred to as PBMC Cytotoxicity within the assay endpoint names), cells were plated (75,000/well in a 96-well plate) and then chemical samples added for 1 h before addition of activators, SEB and TSST-1 (20 ng/mL final concentration each). Cells were incubated for 90 h. Then, Alamar Blue (20 uL/well) (Invitrogen, Cat DAL1100) was added for 6 h, and the plates were read with a fluorescence microplate reader at 546/580 nm (excitation/emission). For PBMC proliferation, cells were plated and activated as above but incubated for only 16 h prior to addition of Alamar Blue. Plates were read after 6 h.
SMILES,outcome,AC50
C=CCCCCCCCCC(=O)O,inactive,
O=C(O)c1cccc(Oc2ccccc2)c1,inactive,
CNCc1ccc(NC(=O)c2c[nH]c3c2C(=O)CCC3)cc1,inactive,
CCOCCO,inactive,
Cc1ccc(S(=O)(=O)O)cc1C,inactive,
COCCOc1cc2cc(C(=O)NC3CCN(C(C)C)CC3)n(CC(=O)Nc3ccc(Cl)cn3)c2cn1,inactive,
C=CC(=C)CCC=C(C)C,inactive,
COC(=O)c1ccccc1O,inactive,
CC(C)CCCCCCCOC(=O)CCCCC(=O)OCCCCCCCC(C)C,inactive,
O=c1[nH]c2ccc(S(=O)CCN3CCC(Cc4ccc(F)cc4)CC3)cc2o1 (stereo not given),inactive,
Nc1ccc(Nc2ccccc2)cc1,inactive,
Cc1ccc(C)c(O)c1,inactive,
Cc1[nH]cnc1C[C@H]1CCc2c(C)c3ccccc3n2C1=O,inactive,
O=P(OC(CCl)CCl)(OC(CCl)CCl)OC(CCl)CCl,inactive,
CCN(C(=O)c1cc(C)cc(OC[C@H](C)Nc2ccncc2)c1)C(C)C,inactive,
CC[C@H]1OC(=O)[C@H](C)[C@@H](O[C@H]2C[C@@](C)(OC)[C@@H](O)[C@H](C)O2)[C@H](C)[C@@H](O[C@@H]2O[C@H](C)C[C@H](N(C)C)[C@H]2O)[C@](C)(O)C[C@@H](C)C(=O)[C@H](C)[C@@H](O)[C@]1(C)O,inactive,
O=C1CCCCCN1,inactive,
CC(C)=CCCC(C)=CC=O,inactive,
CC/C(=C\C(=N/O)C(N)=O)C(C)[N+](=O)[O-] (stereo not given),inactive,
Nc1cccc(N)c1,inactive,

SMILES,outcome,AC50
CC(C)c1cccc(C(C)C)c1N1C(=O)c2ccc(O)cc2C1=O,,29.1 µM (active)
O=C(OC[C@H]1O[C@@H](OC(=O)c2cc(O)c(O)c(OC(=O)c3cc(O)c(O)c(O)c3)c2)[C@H](OC(=O)c2cc(O)c(O)c(OC(=O)c3cc(O)c(O)c(O)c3)c2)[C@@H](OC(=O)c2cc(O)c(O)c(OC(=O)c3cc(O)c(O)c(O)c3)c2)[C@@H]1OC(=O)c1cc(O)c(O)c(OC(=O)c2cc(O)c(O)c(O)c2)c1)c1cc(O)c(O)c(OC(=O)c2cc(O)c(O)c(O)c2)c1,inactive,
CNS(=O)(=O)c1cc(C(=O)N2CCC(CCN3C4CCC3CC(n3c(C)nc5ccccc53)C4)(c3cccc(F)c3)CC2)c(Cl)cc1F (stereo not given),inactive,
CCOC(=O)CC(CC(=O)OCC)(OC(C)=O)C(=O)OCC,inactive,
CCCCC(CC)COC(=O)c1ccc(C(=O)OCC(CC)CCCC)cc1 (stereo not given),inactive,
CCOC(=O)COc1ccc2c(c1)CC(NCC(O)c1cccc(Cl)c1)CC2 (stereo not given),inactive,
Cn1cnc([N+](=O)[O-])c1Sc1ncnc2nc[nH]c12,inactive,
CC1(C)C(=O)N(Br)C(=O)N1Br,inactive,
COCCOCCOCCOC,inactive,
CCNc1ccccc1,inactive,
O=c1n(CC2CO2)c(=O)n(CC2CO2)c(=O)n1CC1CO1 (stereo not given),inactive,
CC(C)=CCCC(C)CCO (stereo not given),inactive,
CCCCCCCCCCCCc1ccccc1,inactive,
COc1cccc(-c2ccc(/C=C\CN3CCCCCC3)cc2Cl)c1,,30.6 µM (active)
CC[C@H](C)C(=O)O[C@H]1C[C@@H](C)C=C2C=C[C@H](C)[C@H](CC[C@@H]3C[C@@H](O)CC(=O)O3)[C@H]21,,31.7 µM (active)
CC(=O)OCCC(C)C,inactive,
CC(=O)c1ccc2c(c1)[C@H](NC(=O)c1ccc(F)cc1)[C@@H](O)C(C)(C)O2,inactive,
Cc1ccc(N)cc1O,inactive,
CC(C)CCO,inactive,
CCCN(C1CCN(C(=O)C2CCNCC2)CC1)[C@@H]1CCc2ccc(OC)cc2C1,inactive,
